# Screens from PubChem BioAssay.
# PfHsp40 rescue: rescue of yeast from PfHsp40 toxicity, primary screen, S. cerevisiae, ATP luminescence | S. cerevisiae expressing PfHsp40, growth rescue | growth rescue, % at 12.5 µM | actives 0.68% (n = 340,000); in the data active = growth rescue above about 28%, passing the limit was not always enough;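 note: yeast W303a lacking pdr1 and pdr3 grown in galactose medium; growth measured after three days at 30 °C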
# BioA inh: M. tuberculosis BioA enzyme inhibitors, primary screen, biochemical, plate reader, single point, HTS. purified M. tuberculosis BioA enzyme. 7,8-diaminopelargonic acid synthase BioA (Mycobacterium tuberculosis). actives 0.096% (n = 360,000). inhibition, % at 9.99 µM; in the data active = inhibition above about 40%
# Mtb betalactam: beta-lactam sensitization of Mtb H37Rv, H37Rv; AID 434955, 2010; inhibition, % at 25 µM; actives 0.27% (n = 330,000); M. tuberculosis H37Rv growth with meropenem, percent inhibition; call rule not given here;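 note: growth measured after seven days incubation then overnight dye step; 0% = bacteria only wells and 100% = bacteria with antibiotic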
# RN4220 kill: growth inhibition of S. aureus RN4220, primary screen, OD600; 16 h; inhibition, % (concentration not given with the values); actives 0.33% (n = 330,000); in the data active = inhibition above about 85%;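 note: plate controls were untreated cells for no effect and reference antibiotic for full effect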
# ugtP null kill: growth inhibition of ugtP-null S. aureus, primary screen, RN4220 ugtP deletion, OD600 | actives 0.54% (n = 330,000) | growth inhibition, % (concentration not given with the values) | 16 h; in the data active = growth inhibition above about 68%;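 note: plate controls were untreated wells for no effect and antibiotic for full effect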
# Numbers without * were called inactive; ? = inconclusive; · = not tested or not shown; ! = not confirmed by another sample. Hits are enriched below; roughly 0.9% of the tested compounds scored in any of these assays.
SMILES,PfHsp40 rescue,BioA inh,Mtb betalactam,RN4220 kill,ugtP null kill
CCCCCn1c(=O)c(C(=O)Nc2nc3ccccc3[nH]2)c(O)c2ccccc21,2,0,99,83,101*
CCCCCCCCCCCCCCCC[n+]1cccc(C(=O)N(CC)CC)c1,?,18,93,100*,100*
CCCCCCC(Cl)(Cn1ccnc1)c1ccccc1 (stereo not given),255*,·,-5,5,13
COc1ccc(C(=O)C(C#N)=NNc2cccc([N+](=O)[O-])c2)cc1,·,·,·,86*,87*
Cc1cc(N/N=C/c2ccccc2[N+](=O)[O-])nc(-n2nc(C)cc2C)n1,55*,-1,96,·,·
O=C(C1=CC(C2CCCCC2)CC(OCCCCO)O1)N1CCN(Cc2ccccc2)CC1 (stereo not given),·,·,·,2,3
CCc1ccc(-c2csc3[n+]2CCN3C(C)=O)cc1,93*,3,-1,3,0
O=C1C(=O)c2c(C(=O)c3ccccc3)coc2-c2ccccc21,8,-9,0,94*,86*
Cc1ccc(S(=O)(=O)NC2CC3CCC2C3)cc1 (stereo not given),·,-1,-3,6,4
O=C(CCc1ccc(O)cc1)c1c(O)cc(O)cc1O,4,2,-2,1,-16
COc1cnc(-c2ccccn2)nc1Sc1ccc(F)cc1,37*,·,-12,6,-3
NC1=NCC(Cc2ccc(O)cc2)N1CCC12CC3CC(CC(C3)C1)C2 (stereo not given),·,·,·,101*!,101*!
COc1ccc(C)cc1Nc1nc(-c2ccccc2O)nc2ccccc12,0,-1,-1,53,91*
Cc1ccc(C(=O)Nc2cccc([N+](=O)[O-])c2)cc1S(=O)(=O)Nc1ccc(NC(=O)c2ccccc2)cc1,8,·,31,·,·
COc1ccc(NC(=O)c2cc(-c3cc(C)cc(C)c3O)n[nH]2)cc1Cl,1,-1,70,50,90*
O=C(O)CSc1cccc[n+]1[O-],0,-2,-3,5,2
CCOC(=O)C(C(=O)Nc1ccccc1Br)=C1NC(C)(C)Cc2ccccc21,·,·,·,-9,20
COc1cccc(-c2sc3ccc(OC)cc3c2-c2ccc(OC)cc2F)c1,1,5,6,-1,90*
FC(F)(F)c1cnc(N2CCN(C(=S)NCc3ccccc3)CC2)c(Cl)c1,77*,·,6,-8,46
CCn1nc(/C=C/c2ccccc2)nc2c(=O)n(C)c(=O)nc1-2,276*,·,·,98*,99*
Cc1cccc(C(=O)OC2C(C)NS(=O)(=O)C3CC4C=C[C@]23O4)c1 (stereo not given in full),·,·,·,8,-2
COc1cc2nc(N3CCNCC3)nc(N)c2cc1OC,186*,·,-13,8,10
O=C(Nc1ccccc1)C1=CC(c2ccccc2)CC(OCCCCO)O1 (stereo not given),·,·,·,-1,-1
O=C(Nn1c(=O)[nH]c2ccsc2c1=O)c1ccccc1,-1,-1,-20,98*,100*
CC(C)(C)CN1C(=O)C(=O)NCC1Cc1ccc(O)cc1 (stereo not given),·,·,·,97*!,98*!
SMILES,PfHsp40 rescue,BioA inh,Mtb betalactam,RN4220 kill,ugtP null kill
COC1=C(c2ccccc2)C(=O)c2ccccc2C1=O,224*,·,4,57,57
OCCC1CC(O)C(O)[C@@]2(Cc3ccccc3CO2)O1 (stereo not given in full),·,·,·,7,3
NC(=S)NN=Cc1nccc2ccccc12,94*,-1,·,1,-11
COC(=O)C1=C(c2ccc(S(C)(=O)=O)cc2)CC2CCC1N2C(=O)NCCO (stereo not given),·,·,·,6,-7
COc1ccc(N2C(=O)N3C(c4cccc(C)c4)C4C(=O)N(Cc5ccccc5)C(=O)C4[C@]3(Cc3ccccc3)C2=O)cc1 (stereo not given in full),·,·,·,6,4
COc1cc(S(=O)(=O)NC2CCCCC2C)ccc1F (stereo not given),98*,2,-15,2,-1
CN1CCN(C(=O)c2ccc(CS(=O)Cc3ccc(Cl)cc3)o2)CC1 (stereo not given),-1,-1,-2,2,10
Cc1c(C(=O)Oc2cccc3ccccc23)cnn1-c1ccccc1,34*,0,98,11,16
NC(=NOC(=O)C=Cc1ccccc1Cl)c1ccccn1,·,·,·,5,-3
CC(C)(C)C(O)C(Oc1ccc(Cl)cc1)n1cncn1 (stereo not given),141*,1,-3,5,-7
CCc1ccc(OCC(=O)NNC(=S)NC(=O)C2CC2)c(Br)c1,48*,1,96,69,37
O=c1c2ccccc2[nH]c2ccccc12,0,0,8,0,10
O=Nc1c2cc3ccccc3[nH]c-2c2ccccc12,54*,·,·,3,-14
COC(=O)C(Cc1ccccc1)NC(=O)C(N)CC(=O)OCc1ccccc1 (stereo not given),·,·,·,6,7
CC(=O)NC(=S)NNC(=O)C(c1ccccc1)c1ccccc1,62*,·,3,16,6
O=C1N=c2ccccc2=C1c1c(O)[nH]c2c(C(F)(F)F)cccc12,1,-2,8,96*,98*
CCCCCCCCC(=O)N1CCN(c2cc3c(cc2F)c(=O)c(C(=O)O)cn3CC)CC1,0,-3,17,36,62
O=S(=O)(c1ccccc1)N1CCN(c2ncnc3scc(-c4ccccc4)c23)CC1,1,-1,4,96*,98*
CC(C(=O)Nc1ccccn1)N1C(=O)C2C3C=CC(C3)C2C1=O (stereo not given),1,-1,-3,5,-7
Clc1ccc(CONC=Nc2ncnc3sccc23)cc1,·,·,·,-10,-1
CC1C(=O)OC2CC34C5CC(C(C)(C)C)C36C(OC(=O)C6O)OC4(C(=O)O5)[C@]21O (stereo not given in full),·,·,·,20,15
CCN1C(=O)c2cccc3c(S(=O)(=O)Nc4ccccc4)ccc1c23,0,5,-3,10,-8
O=C(N[C@H]1CC[C@H](CCn2cc(-c3cccnc3)nn2)O[C@H]1CO)c1ccccc1F,·,7,·,·,·
CC1=C(C(=O)OCc2cc(C)on2)N2C(=O)C(NC(=O)OCc3cc(C)on3)C2SC1 (stereo not given),·,·,·,6,0
COc1cnc(-c2ccccn2)nc1Oc1ccccc1,2,2,78,9,-4
SMILES,PfHsp40 rescue,BioA inh,Mtb betalactam,RN4220 kill,ugtP null kill
CCOC(=O)C1C2COc3ccc(C)cc3C2N2C(=O)C(CO)NC(=O)[C@@]12C (stereo not given in full),·,·,·,5,-3
Cc1cccc(C(=O)NC(=S)NNC(=O)c2ccc(Cl)cc2)c1,75*,·,98,85*,84
O=C(NC(Cc1ccccc1)C(=O)OCc1ccccc1)c1nc[nH]c1C(=O)NC(Cc1ccccc1)C(=O)OCc1ccccc1 (stereo not given),·,·,·,3,-13
Cc1cccc(C2(c3cccc(C)c3)OC(=O)c3ccccc32)c1,-2,-3,7,-11,82*
c1ccc2c(-c3c[nH]c4ccccc34)c3ccccc3nc2c1,37*,-2,51,3,57
Oc1ccccc1-c1nnc(SCCN2CCOCC2)n1Cc1ccccc1,249*,-1,-5,15,-4
CCOC(=O)CSC1=NC(=O)/C(=C\c2ccc(Cl)cc2)S1,40*,-2,100,-3,1
